# Test results published in PubChem BioAssay (NCATS).
# “And” between values parts separate entries of the source, which are not always exact repeats. Identical values can stand only once. Records with an inconclusive call do not appear. A call without a number means that no potency is given here. Unmarked numbers belong to inactive results. The source made the active and inactive calls. The call rests on the fitted dose curve; in most records, active means well fitted curve in the direction sought with a large enough effect; inconclusive means small, poorly fitted or top-dose-only effect, or another doubt; inactive means no such curve, though single readings can be large; an effect the other way counts as inactive or inconclusive.
# Tests used:
# [1] = Viability qHTS for spleen associated tyrosine kinase inhibitor (SYKi) naive MV4-11 cells (AID 1963823); further: nearly all actives have a fitted effect of over 40% in size; further: potency means the concentration at half of the fitted maximal effect
# In short: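 Cells: MV4-11, SYK inhibitor naive, 500 per well. Treatment: library compounds, 72 hr, 37 C, 5% CO2. Read-out: CellTiter-Glo luminescence after 10 min RT.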
# [2] = Viability qHTS for spleen associated tyrosine kinase inhibitor (SYKi) drug resistant MV4-11 cells (AID 1963824); further: nearly all actives have a fitted effect of over 35% in size; further: potency means the concentration at half of the fitted maximal effect
# In short: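 SYK-inhibitor-resistant MV4-11 AML cells were seeded at 500 per well onto compound and cultured 72 hours (37 °C, 5% CO2). CellTiter-Glo was then added, and after 10 min at room temperature, luminescence gave viability.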
# [3] = Cellular viability qHTS for adrenocortical cancer (ACC) cell line NCI-H295R (AID 1963990); further: nearly all actives have a fitted effect of over 60% in size; further: potency means the concentration at half of the fitted maximal effect
# In short: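 Viability of NCI-H295R after 48 h of treatment (final up to 46 uM) measured through cellular ATP luminescence.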
# [4] = Quantitative highthroughput screen to assess conditional lethalithy of NOMO1 cells grown in RPMI1640 with untreated serum (RPMI+s) (AID 1963876); further: nearly all actives have a fitted effect of over 35% in size
# In short: (§1)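 Each medium arm—HPLM with 10% dialyzed FBS, or RPMI1640 with 5 mM glucose and 10% untreated or dialyzed FBS—was screened against an 11-point, 3-fold compound titration for 48 h at 37 °C, with CellTiter-Glo luminescence as endpoint.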
# [5] = Quantitative highthroughput screen to assess conditional lethalithy of NOMO1 cells grown in RPMI1640 with dialyzed fetal bovine serum (RPMI+ds) (AID 1963877); further: series mostly up to about 46 µM; nearly all actives have a fitted effect of over 30% in size
# In short: as §1
# [6] = Quantitative highthroughput screen to assess conditional lethalithy of NOMO1 cells grown in Human Plasma-Like Medium with dialyzed fetal bovine serum (HPLM+ds) (AID 1963878); further: nearly all actives have a fitted effect of over 35% in size
# In short: as §1
# [7] = Quantitative highthroughput screen to assess conditional lethalithy of P12 Ichikawa cells grown in Human Plasma-Like Medium with dialyzed fetal bovine serum (HPLM+ds) (AID 1963879); conditions: Potency: viability; further: series mostly up to about 46 µM; nearly all actives have a fitted effect of over 35% in size
# In short: as §1
# [8] = Cellular viability qHTS for adrenocortical cancer (ACC) cell line SW-13 (AID 1963989); conditions: SW-13 ACC cells viability, CellTiter-Glo, 48 h; activity (max response): active compounds read low; further: nearly all actives have a fitted effect of over 65% in size; further: potency means the concentration at half of the fitted maximal effect;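 on activity (max response): cells grown in serum-free medium with ITS supplement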
# In short: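 Here, serum-free SW-13 cultures were dosed up to 46 uM. Following 48 h, ATP-dependent luminescence (CellTiter-Glo) reported viable cells, and logistic modeling produced IC50 values.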
# [9] = Quantitative highthroughput screen to assess conditional lethalithy of P12 Ichikawa cells grown in RPMI1640 with untreated serum (RPMI+s) (AID 1963881); conditions: Potency: viability
# In short: as §1
# [10] = Quantitative highthroughput screen to assess conditional lethalithy of SEM cells grown in Human Plasma-Like Medium with dialyzed fetal bovine serum (HPLM+ds) (AID 1963882)
# In short: as §1
# [11] = Quantitative highthroughput screen to assess conditional lethalithy of SEM cells grown in RPMI1640 with unreated serum (RPMI+s) (AID 1963883); further: nearly all actives have a fitted effect of over 35% in size
# In short: as §1
structure (smiles),measurement,setting,value
C[C@]12CC[C@@H]3c4ccc(OC(=O)N(CCCl)CCCl)cc4CC[C@H]3[C@@H]1CC[C@@H]2O,Potency,[1],inactive
same,Potency,[2],inactive
same,Potency,[3],inactive
C/C=C(/C)C(=O)O[C@H]1C(C)=C2[C@H]([C@@H]1OC(=O)CCCCCCC)[C@@](C)(OC(C)=O)C[C@H](OC(=O)CCC)[C@@]1(O)[C@H]2OC(=O)[C@@]1(C)O,Potency,[1],25.9 nM (active) and 20.9 nM (active)
same,Potency,[2],18.4 nM (active) and 3.7 nM (active)
same,Potency,[3],1780 nM (active)
C/C1=C/C[C@@H](/C(C)=C/c2csc(C)n2)OC(=O)C[C@H](O)C(C)(C)C(=O)[C@H](C)[C@@H](O)[C@@H](C)CCC1,Potency,[1],33.2 nM (active)
same,Potency,[2],33.2 nM (active)
same,Potency,[3],22.4 nM (active)
C[C@](O)(COc1ccc(C#N)cc1)C(=O)Nc1ccc(C#N)c(C(F)(F)F)c1,Potency,[1],18600 nM (active)
same,Potency,[4],inactive
same,Potency,[5],inactive
same,Potency,[6],inactive
same,Potency,[7],inactive
same,Potency,[8],22400 nM (active)
same,Potency,[3],17800 nM (active)
NCC1(CC(=O)O)CCCCC1,Potency,[1],inactive
same,Potency,[9],inactive
same,Potency,[10],inactive
same,Potency,[11],inactive
same,activity (max response),[8],12.5% and -5.41%
same,Potency,[3],inactive
